Compound activity deposited in PubChem by University of Kansas High Throughput Screening Laboratory.
Pf apPOL inh: Pf-apPOL inhibitors, biochemical, fluorescence; Plasmodium falciparum apicoplast DNA polymerase (apPOL); Recombinant Pf-apPOL, molecular beacon fluorescence, 1.5 h; AID 1794808, 2022; inhibition, % at 10 µM; 210,000 compounds, 0.25% hits
mHTT CaM bind: mutant huntingtin-calmodulin interaction inhibitors – biochemical, AlphaScreen, primary screen | P42858 | AlphaScreen His-mHTT/GST-CaM binding, luminescence | inhibition, % at 15 µM | 190,000 compounds, 3.6% hits | AID 1671202, 2021;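 further: 0% = both proteins with DMSO and 100% = one protein alone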
Numbers without * were called inactive; . = no result given. An excerpt weighted towards active compounds, which were near 3.6% of everything screened. No stated cut-off is given here; in the data, active means inhibition above about 50%; inactive means the rest.

SMILES	Pf apPOL inh	mHTT CaM bind
CS(=O)(=O)c1ccc2nc(NC(=O)/C=C/c3ccccc3Cl)sc2c1	-1	75*
Cc1c(C(=O)N(C)Cc2ccccc2)cccc1[N+](=O)[O-]	8	-7
CSc1nnc2c(n1)OC(c1ccc(Br)s1)Nc1ccccc1-2 (stereo unspecified)	-3	57*
COc1ccc(C(=O)N2CCc3c(c(C(=O)NCc4ccccc4)nn3C)C2)cc1	-10	56*
CCOc1ccccc1C1CC(c2ccc(F)cc2)Nc2nc(N)nn21 (stereo unspecified)	-2	72*
Cc1ccc(C2C(C#N)=C(N)OC3=C2C(=O)CCC3)o1 (stereo unspecified)	-1	1
O=C(CC1(O)C(=O)N(Cc2ccccc2)c2ccccc21)c1ccc(Br)s1 (stereo unspecified)	-9	52*
Cc1ccc(COCc2nn(C)c3c2CN(C(=O)Nc2ccc(Cl)cc2)CC3)cc1	-4	28
O=C(c1ccc(F)cc1)N1CCN(Cc2noc3ccccc23)CC1	0	-6
CCC1=NN(C(=O)c2cccc(Cl)c2)C(O)(c2ccc(Br)cc2)C1 (stereo unspecified)	4	89*
Cc1ccnc(NC(=O)c2cccc(Cl)c2)c1	-6	-12
CCCCN(C)C(=O)C1c2ccccc2C(=O)N(CCOC)C1c1cn(C)c2ccccc12 (stereo unspecified)	-5	15
COc1ccc(NC(=O)CN2C(=O)C(c3ccccc3)=NC23CCCCCC3)cc1	-11	9
CC(C)n1c(=O)c(NC2CCCCCC2)nc2ccncc21	3	2
COc1ccc(C)cc1NC(=O)N1CC(C)C(c2nc(-c3ccccc3)no2)C1 (stereo unspecified)	0	1
N#CC1=C(N)SC(N)=C(C#N)C1c1cccc2ccccc12	-9	16
Nc1nc(NC(=O)c2ccc(Cl)cc2)nn1-c1ccccc1	-3	2
Cc1[nH]c2ccccc2c1C(Nc1nccs1)c1ccc2c(c1)OCO2 (stereo unspecified)	7	83*
CC(C)(C)NS(=O)(=O)c1ccc(NC(=O)c2cccs2)cc1	0	5
Cc1nc([N+](=O)[O-])c2n1CC(c1ccccc1)=NN2c1ccc([N+](=O)[O-])cc1	-4	58*
Cc1cc(C)c(S(=O)(=O)N2CCCC(C)(C(=O)NCc3cccc(F)c3)C2)c(C)c1 (stereo unspecified)	-2	8
CCOc1ccc(C(=O)Nc2c3c(nn2-c2ccc([N+](=O)[O-])cc2)CSC3)cc1	-4	18
COc1ccccc1OCCCSC#N	-2	-4
O=C(NCC1COCCO1)c1cc2n(n1)CCCN(Cc1ccc(F)cc1)C2=O (stereo unspecified)	5	-7
O=C(CCN1C(=O)C(=Cc2ccco2)SC1=S)NC12CC3CC(CC(C3)C1)C2	-5	38
SMILES	Pf apPOL inh	mHTT CaM bind
COC(=O)c1ccc(NC(=O)C(=O)NCCc2c[nH]c3ccccc23)cc1	-3	11
Nc1nc2ccccc2n1CCOc1ccc(Cl)cc1Cl	-3	75*
Cc1ccc2c(c1)c1c(n2CC(O)CNCc2ccco2)CCCC1 (stereo unspecified)	0	55*
Cc1ccccc1N1CCN(C(=O)c2sc(Nc3ccc(F)cn3)nc2C)CC1	-4	100*
O=C(Nc1ccc(Cl)c(Cl)c1)c1ccccc1[N+](=O)[O-]	-12	7
CCc1ccc(C2C(C#N)=C(N)N(c3ccc([N+](=O)[O-])cc3)C3=C2C(=O)CC(C)(C)C3)s1 (stereo unspecified)	1	49
Cc1ccc2[nH]cc(CCNC(=O)C3CCN(c4ccc(N5CCCCC5)nn4)CC3)c2c1	-7	78*
CCn1cnc2ccc(-c3noc(Cc4ccccc4Cl)n3)cc21	-1	7
CCCC(=O)Nc1c2c(nn1-c1ccc(Cl)cc1)CSC2	-5	-6
COc1cccc(-c2nc(C3CCN(C(=O)c4nccc5ccccc45)CC3)no2)c1	-6	98*
CCOc1ccc2nc(C)cc(Nc3cc(Cl)ccc3OC)c2c1	-4	27
CC(=O)NC(c1ccccc1Cl)c1ccc2cccnc2c1O (stereo unspecified)	-6	100*
CCn1cc(CN2CCC(C(=O)NCc3ccc(N(C)C)cc3)CC2)c2cc(OC)ccc21	-2	56*
CCOc1cc(/C=C2\SC(=N)NC2=O)ccc1OC	-1	11
Cn1cc(CC(=O)Nc2ccc3cn[nH]c3c2)c2ccccc21	3	12
Clc1ccc(CSc2nc(NCc3ccco3)c3ccccc3n2)cc1	-8	25
CSc1cccc(NC(=O)CN2CCC3(CC2)N=C(c2ccc(C)cc2)C(=O)N3)c1	-3	26
COc1ccc(NC(=O)c2c(NCc3ccccn3)sc3c2CCC(C)C3)c(OC)c1 (stereo unspecified)	-17	49
OCCCn1c(-c2ccc(I)cc2)csc1=Nc1ccccc1	-5	70*
Cc1ccc(S(=O)(=O)N2CCN(C)CC2)c(C)c1C	-2	-8
CCC(=O)NCc1nc2c(n1CC)CN(C(=O)c1ccc(Cl)s1)CC2	0	9
CCc1cccc(CC)c1NC(=O)c1ccc([N+](=O)[O-])cc1	0	1
